Assay results from PubChem BioAssay (NCI).
About 79,000 compounds went through this panel and 15% of them were active in at least one assay; those are over-represented in the sample as a whole. Values without a mark were called inactive. Activity calls are given as the source filed them. No stated cut-off is given here; in the data, active means growth inhibition above about 70%; inactive means the rest.

Experiments:
[1] = NCI Yeast Anticancer Drug Screen. Data for the rad50 strain (AID 155);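 further: 0% = growth of vehicle-only cultures of the same strain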; details: S. cerevisiae rad50 strain growth inhibition, active compounds read high
How it was run: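 Compounds were tested on a yeast strain with an engineered DNA damage repair alteration; the reported value is growth inhibition normalised to vehicle treatment.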

[2] = NCI Yeast Anticancer Drug Screen. Data for the mec2-1 strain (AID 157); details: S. cerevisiae mec2-1 strain, active compounds read high
How it was run: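 Each compound was tested on mec2-1 yeast, a strain altered in DNA damage repair or cell cycle control. Growth inhibition is reported relative to vehicle.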

[3] = NCI Yeast Anticancer Drug Screen. Data for the sgs1 mgt1 strain (AID 161);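 further: 0% = growth of cultures given vehicle only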; details: S. cerevisiae sgs1 mgt1 strain, active compounds read high
How it was run: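 Read-out: growth inhibition vs vehicle controls. Cells: mutant yeast strain deficient in DNA damage repair.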

[4] = NCI Yeast Anticancer Drug Screen. Data for the cln2 rad14 strain (AID 165);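 further: 0% = growth equal to vehicle treated cultures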; details: S. cerevisiae cln2 rad14 strain, active compounds read high
How it was run: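 Test compounds were added to cln2 rad14 yeast cultures; inhibition of growth was then determined by comparison with vehicle treatment.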

[5] = NCI Yeast Anticancer Drug Screen. Data for the bub3 strain (AID 167); details: S. cerevisiae bub3 mutant strain, active compounds read high
How it was run: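 Growth of a checkpoint-deficient yeast mutant is measured after compound exposure. Values represent inhibition relative to vehicle.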

[6] = NCI Yeast Anticancer Drug Screen. Data for the mlh1 rad18 strain (AID 175); details: S. cerevisiae mlh1 rad18 strain growth inhibition, active compounds read high
How it was run: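 Inhibition values reflect reduced growth of mutant yeast versus vehicle-treated controls following compound exposure; the mutations affect DNA damage repair.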

[7] = at 5.0 µM (retest, dose inferred, filed as 0.5)
[8] = at 50.0 µM (retest, dose inferred, filed as 5.0)

| SMILES | growth inhibition [1, 7] | growth inhibition [1, 8] | growth inhibition ([1]; at 50.0 µM) | growth inhibition [2, 7] | growth inhibition [2, 8] | growth inhibition ([2]; at 50.0 µM) | growth inhibition [3, 7] | growth inhibition [3, 8] | growth inhibition ([3]; at 50.0 µM) | growth inhibition [4, 7] | growth inhibition [4, 8] | growth inhibition ([4]; at 50.0 µM) | growth inhibition [5, 7] | growth inhibition [5, 8] | growth inhibition ([5]; at 50.0 µM) | growth inhibition [6, 7] | growth inhibition [6, 8] | growth inhibition ([6]; at 50.0 µM) |
| --- | --- | --- | --- | --- | --- | --- | --- | --- | --- | --- | --- | --- | --- | --- | --- | --- | --- | --- |
| Cn1c(=S)sc2nc3ccccc3n2c1=S | 49% | 96% (active) | 82.3% (active) | 12% | 97% (active) | 97% (active) | 37% | 98% (active) | 92.2% (active) | 18% | 98% (active) | 90% (active) | 14% | 98% (active) | 87.4% (active) | 54% | 97% (active) | 97.9% (active) |
| CCCCCC(C1SC(=S)NC1=O)C1SC(=S)NC1=O (configuration not stated) | 1% | -3% | 96.8% (active) | 2% | 1% | 93.2% (active) | 5% | 6% | 95% (active) | -1% | -1% | 83% (active) | 0% | 0% | 97.6% (active) | 0% | 3% | 81.8% (active) |
| O=CC1(c2ccc(Cl)cc2)NC(=O)NC1=O (configuration not stated) | -1% | 1% | 3.45% | -1% | -3% | -1.7% | 2% | 2% | -9.45% | 3% | -14% | 83% (active) | -1% | -1% | -10.3% | -5% | -4% | 3.35% |
| CSC(=S)N/N=C\C(C)=N/N=C(N)N | 14% | 92% (active) | 94% (active) | 16% | 93% (active) | 74.5% (active) | 53% | 92% (active) | 85.4% (active) | -14% | 89% (active) | 18.9% | -4% | 92% (active) | 86.4% (active) | 30% | 90% (active) | 93.7% (active) |
| CC(=O)/C(=C\c1c(Cl)cccc1Cl)C(=O)CCN(C)C | 18% | 99% (active) | 75.8% (active) | 17% | 99% (active) | 70.5% (active) | 8% | 99% (active) | 81.6% (active) | 25% | 99% (active) | 41.2% | 27% | 99% (active) | 65.8% | 16% | 99% (active) | 67.9% |
| O=C(O)c1ccccc1C(=O)c1ccc2c(c1)Cc1ccccc1-2 | -5% | 9% | 68.6% | -3% | 4% | 41.3% | -4% | 7% | 44.9% | -28% | 31% | 74.8% (active) | 4% | 5% | 42.8% | 3% | 26% | 76% (active) |
| CC1NS(=O)(=O)N(C)C1=O (configuration not stated) | 3% | -5% | 3.05% | 6% | 3% | 15.6% | 5% | 3% | -2.2% | 0% | -13% | 36.7% | 6% | 16% | 8.55% | 2% | -9% | -1.05% |
| Cc1cccc(NC(=O)c2cc3cc(N=Nc4ccccc4Cl)ccc3oc2=O)c1 | 6% | 6% | 78.5% (active) | -2% | -2% | 70% (active) | 22% | 22% | 75.4% (active) | 3% | 3% | 35% | 6% | 6% | 78.3% (active) | 7% | 7% | 70.7% (active) |
| CCOc1ccc(Nc2nc(C)c(C(=O)/C=C/c3ccc(Cl)cc3Cl)s2)cc1 | 25% | 25% | 71.1% (active) | -6% | -6% | 31.9% | 8% | 8% | 33% | 6% | 6% | 48.4% | 6% | 6% | 55.5% | 20% | 20% | 17.6% |
| COC(=O)C(CCC(=O)Cc1ccccc1)N1C(=O)c2ccccc2C1=O (configuration not stated) | 6% | 67% | 70% | 1% | 91% (active) | 56.9% | 16% | 87% (active) | 81.6% (active) | 10% | 43% | 1.4% | 8% | 86% (active) | 76% (active) | 16% | 89% (active) | 88% (active) |
| CC(=O)Oc1c(Br)ccc2cc(C(Br)Br)c(C(=O)c3ccccc3)nc12 | 55% | 55% | 83.6% (active) | 38% | 38% | 87.5% (active) | 51% | 51% | 87.5% (active) | 30% | 30% | 82.9% (active) | 25% | 25% | 83.9% (active) | 53% | 53% | 81.4% (active) |
| Clc1ccc(/C=N\Nc2ccccc2)c(Cl)c1 | 4% | 99% (active) | 76.8% (active) | 1% | 99% (active) | 44.9% | -1% | 98% (active) | 30.1% | 2% | 86% (active) | -6.9% | -2% | 99% (active) | 31.7% | 1% | 99% (active) | 66.4% |
| CC12CCC(C(Br)(Br)C1=O)C2(C)C (configuration not stated) | 29% | 60% | 40.6% | 17% | 46% | 59.4% | 26% | 56% | 72.1% (active) | 22% | 41% | 30.5% | 18% | 74% (active) | 86.8% (active) | 16% | 68% | 88.7% (active) |
| C/C(=N\NC(=S)N1CCCCCC1)c1ccccn1 | 88% (active) | 99% (active) | 91.5% (active) | 86% (active) | 99% (active) | 92.6% (active) | 77% (active) | 99% (active) | 92.3% (active) | 67% | 98% (active) | 89.7% (active) | 87% (active) | 99% (active) | 92.1% (active) | 90% (active) | 98% (active) | 92% (active) |
| CC12CCC(=O)C=C1C=CC1C2CCC2(C)C1CCC21CCC(=O)O1 (configuration not stated) | 11% | 99% (active) | 74.6% (active) | 5% | 99% (active) | 80.2% (active) | 7% | 99% (active) | 84% (active) | 2% | 99% (active) | 24.1% | -1% | 99% (active) | 66.7% | 7% | 99% (active) | 72.8% (active) |
| Oc1ccc(N=Nc2ccccc2)cc1 | 13% | 97% (active) | 98.5% (active) | 5% | 99% (active) | 99.5% (active) | -6% | 64% | 99.3% (active) | -1% | 98% (active) | 98.1% (active) | 4% | 98% (active) | 98.8% (active) | 9% | 98% (active) | 99.2% (active) |
| Cc1cc(C)nc(NS(=O)(=O)c2ccc(Nc3c4ccccc4nc4c(C(=O)NC(CO)(CO)CO)cccc34)cc2)n1 | -11% | 26% | 81.8% (active) | 4% | -2% | -6.1% | 0% | -8% | 4.9% | 39% | -2% | 42.4% | 4% | 12% | 4.45% | -3% | 4% | -8.4% |
| O=S(=O)(O)c1ccc(N=Nc2ccc3c(S(=O)(=O)O)cccc3c2O)c2ccccc12 | 10% | -5% | -1.35% | 6% | -16% | -21.6% | 0% | -18% | -37.2% | -25% | -78% | 35% | -2% | -9% | -16.1% | -5% | -9% | 5% |
| Clc1ccc(CNc2ccc(Br)cc2)cc1 | 0% | 82% (active) | 94.5% (active) | 3% | 93% (active) | 85.5% (active) | 4% | 94% (active) | 95.8% (active) | -9% | 80% (active) | 82.2% (active) | 3% | 86% (active) | 85.2% (active) | -1% | 91% (active) | 87.7% (active) |
